Bioassay records deposited in PubChem by National Center for Advancing Translational Sciences (NCATS).
A selection: hits, their analogues and other compounds. The true share with any hit is near 4.2%.
PLK1 PBD inh: inhibitors of human PLK1 polo-box domain binding. P53350. Plk1 PBD binding of FITC phosphopeptide, fluorescence polarization. Potency, µM, without a hit: max response, negative = inhibition, usual class: inhibitors. 360,000 tested, 2.8% active; note: series mostly up to about 57 µM; nearly all actives have a fitted effect of over 65% in size
12-LOX inh: blocks human arachidonate 12S-lipoxygenase. P18054. purified 12hLO, xylenol orange hydroperoxide absorbance. Potency, µM (titrated, usually from 108 µM), for the others: at the top dose activity change, negative = inhibition, most hits filed as inhibitors. 580,000 tested, 1.1% active. AID 1671190
Target sequence (P18054 whole entry, looked up): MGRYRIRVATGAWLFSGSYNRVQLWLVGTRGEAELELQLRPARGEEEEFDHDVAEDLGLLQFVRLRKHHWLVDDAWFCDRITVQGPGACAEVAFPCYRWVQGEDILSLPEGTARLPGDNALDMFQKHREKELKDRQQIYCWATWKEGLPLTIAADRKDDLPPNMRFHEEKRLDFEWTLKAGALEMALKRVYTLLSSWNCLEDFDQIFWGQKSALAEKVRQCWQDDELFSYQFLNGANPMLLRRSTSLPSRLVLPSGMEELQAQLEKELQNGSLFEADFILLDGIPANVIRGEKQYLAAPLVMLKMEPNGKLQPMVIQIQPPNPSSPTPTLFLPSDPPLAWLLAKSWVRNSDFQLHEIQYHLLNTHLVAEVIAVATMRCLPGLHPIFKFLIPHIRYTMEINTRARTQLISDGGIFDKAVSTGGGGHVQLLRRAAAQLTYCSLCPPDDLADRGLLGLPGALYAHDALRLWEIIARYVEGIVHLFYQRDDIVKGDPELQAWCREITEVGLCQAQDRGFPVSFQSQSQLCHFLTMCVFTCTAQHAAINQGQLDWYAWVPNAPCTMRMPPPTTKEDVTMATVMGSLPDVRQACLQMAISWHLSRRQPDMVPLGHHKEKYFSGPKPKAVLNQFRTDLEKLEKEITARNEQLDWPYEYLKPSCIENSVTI
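Hydroperoxide product was detected by ferrous iron/xylenol orange as the 573 to 405 nm absorbance ratio. Arachidonic acid at 40 uM (final) was turned over for 30 min at room temperature by 150 nM human 12hLO, pH 7.0 Hepes buffer, after 15 min compound preincubation.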
Sfp PPTase inh: blocks B. subtilis Sfp PPTase activity. Q9F4F7. Biochemical Sfp PPTase activity, qHTS. Potency, µM, without a hit: largest response in the series, negative = inhibition, hits mostly inhibitors. 310,000 tested, 3.5% active. AID 1490;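 note: the enzyme is Sfp with the accession as filed and its product quenches rhodamine fluorescence; 0% = enzyme reaction without inhibitor and -100% = no enzyme wells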
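Compounds were incubated with enzyme (final 15 nM) for 15 min at room temperature before substrate addition started the reaction. Fluorescence at 525 nm excitation, 598 nm emission was recorded immediately and after 30 minutes.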
VDR inh: vitamin D3 receptor (human) inhibition | P11473 | VDR-SRC2-3 peptide fluorescence polarization, 2 h | Potency, µM, for the others: max response, negative = inhibition, hits mostly inhibitors | 400,000 tested, 0.93% active | AID 504847
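Inhibition of the VDR/SRC2-3 peptide interaction is quantified by fluorescence polarization. Compounds (23 nl, pintool) incubate with the reagents for 2 hours at ambient room temperature.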
Starred values were filed as active, the others as inactive; u = inconclusive; x = not tested or not shown; [ ] = another dose, or the depositor's remark. Calls come from the whole dose curve; as a rule, active = well fitted curve in the direction sought with a large enough effect; inconclusive = small, poorly fitted or top-dose-only effect, or another doubt; inactive = no such curve, though single readings can be large; an effect the other way counts as inactive or inconclusive. Unless noted, % is set by controls: 0 for no effect and ±100 for the full control effect; potency is the fitted concentration of half-maximal effect.

SMILES | PLK1 PBD inh | 12-LOX inh | Sfp PPTase inh | VDR inh
O=C1C=C(NC2=CC3OC(c4ccccc4)OCC3OC2=O)CCC1 (stereo not given) | -10% | 2% | -39% | 79µM*
CC(C)C(=O)Nc1cc(S(=O)(=O)N2CCOCC2)ccc1N1CCCCC1 | 24µM* | u | x | 71µM*
COC(=O)CCC(=O)Nc1cc(S(=O)(=O)Nc2ccc(Cl)cc2)ccc1N1CCOCC1 | 15µM* | u | -16% | -17%
CC(=Nc1ccc(Br)cc1)c1sc2ccccc2c1O | u | 0% | 32µM* | -2%
NC(=O)CC(NC(=O)Cc1ccc(Br)cc1)c1ccc(NCc2ccc(F)c(F)c2)c([N+](=O)[O-])c1 (stereo not given) | 0% | -27% | u | -10%
CN1CCC(N(C)CC2CCCN(CCc3ccc(F)cc3)C2)CC1 (stereo not given) | x | -2% | x | x
C/C(=N\NC(=O)c1ccc([N+](=O)[O-])cc1)c1cc2ccccc2oc1=O | 30µM* | -8% | 13% | -25%
CCOC(=O)NC(=O)CSc1cc(C)c2cc(C)cc(C)c2n1 | -22% | 1% | 45µM* | -11%
CS(=O)(=O)c1ncc(Cl)c(C(=O)Nc2ccc(N3CCOCC3)cc2)n1 | u | x | -42% | -70%
S=c1[nH]nc(-c2cccs2)n1/N=C/c1c(Cl)cccc1Cl | 6.7µM* | u | -60% | u
O=C(Nc1ccc2c(c1)CCCN2C(=O)c1ccccc1)c1ccccc1Br | -5% | 4% | 8% | 3%
Cc1ccc(-c2ccnc(-n3ncc(C(=O)NC[C@@H]4CCCN5CCCC[C@H]45)c3C3CC3)n2)o1 | x | 22% | x | x
Cc1cc(OCC(=O)N2CCN(C(=O)C3COc4ccccc4O3)CC2)c2c(C)cc(=O)oc2c1 (stereo not given) | x | -3% | x | x
CCC(C(=O)NC1CCCCCC1)c1ccccc1 (stereo not given) | -1% | u | x | 5%
CCOC(=O)N1C(=O)[C@@](c2ccc(Cl)cc2)(C(C)C)N1C(=O)OCC | u | -20% | 9% | u
O=C(NCCCN1CCCC1)C1CCNCC1 | x | 10% | x | x
C=CCSc1nnc(NC(=O)CSc2ccccn2)s1 | -12% | u | 9% | 2%
CC1=C(C(=O)Nc2cccc(C(=O)NC(C)C)c2)SCCO1 | -1% | -1% | -9% | 5%
O=c1[nH]c(=S)[nH]c(-c2ccccc2)c1Cc1c(O)ccc2ccccc12 | x | x | x | 22µM*
O=C(O)c1ccccc1CC(CCc1ccccc1)C(=O)O (stereo not given) | -18% | 28µM* | x | -16%
CC1(C)Cc2c(C#N)c(N3CCN(C(=O)c4ccco4)CC3)nc(-c3ccco3)c2CS1 | -24% | 2% | 20µM* | u
CC1=NN(c2ccccc2)C(=O)/C1=C/c1ccc(-c2ccc(C)c(C(=O)O)c2)o1 | 4.7µM* | 0% | x | u
O=C(CN1C(=O)/C(=C\c2cccc(Br)c2)Oc2ccccc21)NCCCN1CCOCC1 | 27µM* | -29% | -24% | -24%
O=C(NCc1ccncc1)c1ccc2c(c1)CC(=O)N2Cc1ccc(F)cc1 | x | 6% | x | x
C=CCOc1c(CNc2ccc3[nH]c(=O)[nH]c3c2)cccc1OC | 27µM* | -4% | 4% | -1%
SMILES | PLK1 PBD inh | 12-LOX inh | Sfp PPTase inh | VDR inh
COc1ccc(CN(C(=O)Cc2cccc(C(F)(F)F)c2)C2CC2)cc1 | x | -12% | x | x
O=C1C(F)=CC(COC(c2ccccc2)(c2ccccc2)c2ccccc2)OC1n1cc(F)c(=O)[nH]c1=O (stereo not given) | 6µM* | 8.9µM* | x | 45µM*
CC(C)(C)c1ccc(S(=O)(=O)/C=C\C#N)cc1 | x | 0% | 45µM* | 2µM*
CCOc1c(Br)cc(/C=C/C(=O)c2ccccc2)cc1OC | x | -3% | x | x
CC(C)Cn1c(=O)c2c(ncn2Cc2ccco2)n(Cc2ccccc2)c1=O | x | -8% | x | x
CCOC(=O)C(=NC1CCS(=O)(=O)C1)NNc1ccc(Br)cc1 (stereo not given) | 6% | 16µM* | -25% | -3%
O=C1CCCN1CCCN1C(=O)[C@H]2CN(Cc3ccc(F)cc3Cl)C[C@H]2C1=O | x | 40% | x | x
COc1ccc(CN(CCC(c2ccccc2)c2ccco2)C(=O)c2ccco2)cc1 (stereo not given) | -8% | 50µM* | u | -23%
O=C(O)c1ccccc1NC(=O)c1ccccc1Nc1ccccc1 | 30µM* | 76% | -3% | -3%
Cc1nn2c(c1-c1cccnc1N1CCOCC1)N(CCc1ccccc1)CCC2 | x | 20µM* | x | x
COc1ccc(CN2CCN(C(C)=O)CC2)cc1OC1CCN(C(=O)c2ccc3ccccc3n2)CC1 | x | 28µM* | x | x
CS(=O)(=O)c1ccc(Sc2nc3ccccc3s2)c([N+](=O)[O-])c1 | -15% | x | -5% | -6%
CNC(=O)OCc1cccc(COC(=O)NC)n1 | 0% | u | 14% | 13%
Cc1c(Cl)cnn1CC(=O)NC1C(=O)N2C(C(=O)O)=C(CSc3nnnn3C)CSC12 (stereo not given) | u | -1% | 50µM* | -13%
Cc1ccc(/C=N/Nc2cccc(C(=O)O)c2)s1 | -13% | u | -8% | -14%
C#CCN(C)C(=O)[C@@H](C)C1CC[C@@]2(C)Cc3sc(NC(=O)C4CC4)nc3[C@@H](C)[C@@H]2[C@H]1O (stereo not given in full) | x | 112µM* | x | x
CCc1ccc(NC(=O)Cn2ncc3c4ccccc4n(C)c3c2=O)cc1 | 24µM* | -7% | 14% | u
CN1C(=O)c2oc3ccccc3c(=O)c2C1c1cccnc1 (stereo not given) | u | 3% | x | 8%
CCOc1ccc(NC(=O)CSc2nc3ccsc3c(=O)n2CCCCC(=O)O)cc1 | -4% | -3% | x | x
COc1ccccc1/C=C/C(=O)OCCN(C)C | x | 4% | x | x
CC(=O)Nc1ccc(-n2cc(-c3ccccc3)[nH]c2=S)cc1 | -16% | 28µM* | 40µM* | -11%
CN(C)/C=N/C(=S)Nc1ccccc1Cl | -14% | -29% | 50µM* | -16%
CN(C)CCN(C(=O)c1ccc(C(=O)c2ccccc2)cc1)c1nc2cc3c(cc2s1)OCO3 | -12% | u | 56µM* | -26%
CNc1nc(-c2ccc(S(=O)(=O)N3CCCCC3)cc2)cs1 | -23% | u | x | -28%
COc1cccc(C(=O)NCC2CCCN(C3CCCCC3)C2)c1OC (stereo not given) | 3% | 11% | -3% | 4%
SMILES | PLK1 PBD inh | 12-LOX inh | Sfp PPTase inh | VDR inh
COC(=O)[C@@H]1CC[C@H](C)[C@@H](c2ccc(C)cc2)N1C(=O)c1ccc(/C=N\OC[C@@H]2O[C@H](c3ccccc3)C=C[C@@H]2Oc2ccc(OC)cc2)cc1 | x | x | 3% | x
CC1CC(C)(C)N(C(=O)CN2CCN(C)CC2)c2ccccc21 (stereo not given) | -15% | -7% | u | -9%
Cc1ccc(C(=O)C=CC=Cc2ccccc2)cc1 | -10% | -23% | x | x
CCn1c(-c2ccccc2SC)n[nH]c1=S | -16% | -15% | 8% | 5%
CCCCC1=CC2=C(c3ccco3)C(=O)C(C)(OC(=O)c3ccc(OC)cc3)C(=O)C2=CN1Cc1ccco1 (stereo not given) | u | x | 45µM* | u
Cc1[nH]c2ccc(CNS(=O)(=O)c3ccc(S(=O)(=O)N4CCOCC4)cc3)cc2c1C | 2% | -4% | 18% | 3%
Cc1nn(-c2ccccc2)c(Cl)c1/C=C1\SC(=S)NC1=O | u | 25µM* | u | -21%
O=C(CNC(=O)/C=C/c1ccco1)N=Nc1c(O)[nH]c2ccccc12 | u | -7% | 20µM* | -2%
O[C@@H]1CO[C@H]2[C@@H]1OC[C@@H]2n1nnnc1SC1CCCC1 | x | 63µM* | x | x
NC(=O)CSCc1nc2ccccc2s1 | u | 1% | 56µM* | 16%
